Tau fibril ThT: inhibitors of human tau fibril formation, thioflavin T binding | Potency, µM (top dose mostly 57.4 µM), for the others: top-dose activity, negative = inhibition, actives largely listed as inhibitors | 270,000 compounds, 2.1% hits | recombinant tau K18 P301L, heparin-induced fibrillization, ThT fluorescence; further: nearly all actives have a fitted effect of over 55% in size
Target sequence (P10636 561-689 P618L limits assumed): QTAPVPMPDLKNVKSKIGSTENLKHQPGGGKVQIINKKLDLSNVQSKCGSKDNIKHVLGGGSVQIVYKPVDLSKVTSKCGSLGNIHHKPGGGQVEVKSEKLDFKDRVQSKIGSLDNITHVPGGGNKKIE
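ThT emission at 510 nm, taken 1 hr after adding 30 uM dye, quantifies aggregates formed when 20 uM heparin acts on human tau K18 P301L for 6 hr at 37 C.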
GoLoco inh red: RGS12 GoLoco-Gai1 interaction inhibition; P63096; Potency, µM (series often up to 61.6 µM), without a hit: top-dose activity, negative = inhibition, most hits filed as inhibitors; 230,000 compounds, 0.44% hits; Gai1:RGS12 GoLoco peptide FP, rhodamine, 10 min; active means well fitted inhibition curve with a large enough effect, not every such curve was filed as active; inactive means no such curve, though single readings can be large or run the other way; further: nearly all actives have a fitted effect of over 30% in size
TRb SRC2 PPI: disrupts binding of human TR beta to SRC2; P10828; 280,000 compounds, 0.065% hits; Potency, µM (doses to about 106 µM), inactives show top-dose activity change, negative = inhibition, most hits filed as inhibitors; AID 1469; TRbeta-SRC2 peptide binding, fluorescence polarization; receptor liganded with 1 µM T3;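 further: plate controls were bound peptide for no effect and peptide without receptor for full effect; nearly all actives have a fitted effect of over 50% in size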
Target sequence (P10828 whole entry, looked up): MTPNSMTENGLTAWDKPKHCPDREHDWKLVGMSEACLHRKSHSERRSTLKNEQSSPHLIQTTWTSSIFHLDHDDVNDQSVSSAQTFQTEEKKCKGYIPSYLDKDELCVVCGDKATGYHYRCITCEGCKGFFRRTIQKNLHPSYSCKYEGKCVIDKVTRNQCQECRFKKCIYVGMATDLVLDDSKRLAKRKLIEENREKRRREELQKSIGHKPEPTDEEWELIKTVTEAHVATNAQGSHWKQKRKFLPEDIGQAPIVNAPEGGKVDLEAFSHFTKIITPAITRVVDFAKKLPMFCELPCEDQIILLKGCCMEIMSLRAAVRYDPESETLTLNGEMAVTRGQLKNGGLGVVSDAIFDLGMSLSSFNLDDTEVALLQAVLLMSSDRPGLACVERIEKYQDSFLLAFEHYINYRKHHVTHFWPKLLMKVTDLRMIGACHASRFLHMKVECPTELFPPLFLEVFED
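Compounds were added to 0.6 uM TRb ligand-binding domain and 20 nM Texas Red-labeled SRC2 peptide in Tris buffer containing 1 uM T3, incubated 5 hr at ambient temperature, then read by fluorescence polarization.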
Tau fibril FP: blocks human tau fibril formation measured by polarization | K18 P301L tau heparin fibrillization, Alexa594 FP, 6 h | Potency, µM (highest dose often 57.7 µM), for inactives: at the highest dose activity, negative = inhibition, actives largely listed as inhibitors | 280,000 compounds, 0.39% hits; further: nearly all actives have a fitted effect of over 55% in size
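Human K18 P301L fragment (15 uM unlabeled plus 0.24 uM Alexa 594-labeled) in 100 mM sodium acetate pH 7 with compound, aggregation induced by 20 uM heparin for 6 hr at 37 C. ThT (30 uM) added for 1 hr, then Alexa 594 FP read.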
Tau fluor counter: counter-screen for tau fibril formation inhibitors. tau K18 P301L (four-repeat tau fragment) Alexa594 fluorescence, heparin fibrillization. Potency, µM (highest dose often 57.7 µM), for inactives: at the highest dose activity change, negative = decrease. 280,000 compounds, 0.93% hits; further: nearly all actives have a fitted effect of over 55% in size
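Human K18 P301L tau (15 uM unlabeled plus 0.24 uM Alexa 594-labeled, final) in 100 mM sodium acetate pH 7 was mixed with compound and 20 uM heparin and incubated 6 hr at 37 C.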
TexasRed fluor: alters Texas Red total fluorescence, flagging assay interference; TRb/SRC2 Texas Red total fluorescence interference; Potency, µM (top dose mostly 106 µM), without a hit: top-dose fluorescence change, negative = quenching; 280,000 compounds, 0.29% hits; active means well fitted curve in either direction with a large enough effect; inconclusive means small, poorly fitted or top-dose-only effect
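Human TRβ ligand-binding domain (0.6 uM) and Texas Red SRC2 peptide (20 nM) in Tris buffer with 1 uM T3 and 5% DMSO were incubated with pinned compound for 5 hr at ambient temperature. Total fluorescence was computed as S + 2P (555/632 nm).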
Numbers without * were called inactive; ? = inconclusive; · = not tested or not shown; [ ] = remark or other dose. In the library only some 3.2% were active in any assay of this set; here they are far more common. Unless noted, the call rests on the fitted dose curve; in most records, active means well fitted curve in the direction sought with a large enough effect; inconclusive means small, poorly fitted or top-dose-only effect, or another doubt; inactive means no such curve, though single readings can be large; an effect the other way counts as inactive or inconclusive. Unless noted, on the % scale 0 is the no-effect control and ±100 the full control effect; potency means the concentration at half of the fitted maximal effect.

SMILES	Tau fibril ThT	GoLoco inh red	TRb SRC2 PPI	Tau fibril FP	Tau fluor counter	TexasRed fluor
COc1ccc(C(=O)c2coc3c2C(=O)C(=O)c2ccccc2-3)cc1	2.82µM*	0.3%	-3.4%	?	?	-2.7%
O=C(NCc1ccco1)C1CCN(C(=O)N2CCOc3ccccc32)CC1	?	·	-5.6%	11.2%	5.01µM*[quencher]	2.9%
Cc1cccc(N2C(=O)CCSC23C(=O)N(Cc2ccc(F)cc2)c2ccccc23)c1 (stereo not drawn)	?	·	-4.2%	?	-15.1%	?
CCOc1ccccc1NC(=O)c1c(NC(=O)COc2ccccc2)sc2c1CCCCC2	-3.7%	·	-8.0%	5.0%	-4.8%	2.3%
COC(=O)C1=C(C)N(C)C(=O)NC1c1cc(Cl)c(O)c(OC)c1 (stereo not drawn)	-8.7%	-3.5%	4.1%	2.1%	-4.0%	-5.5%
Cc1[nH]n2c(=O)c3c(nc2c1-c1ccc(Cl)cc1)CCC3	-6.8%	8.5%	-12.7%	6.5%	1.4%	2.4%
N=c1c(-c2nc3ccccc3[nH]2)cc(C(=O)c2ccco2)nn1-c1ccccc1	15.8µM*	0.3%	5.3%	9.6%	?	-1.1%
COC1=C(Nc2ccccc2OC)C(=O)c2ccccc2C1=O	?	-0.9%	-1.1%	?	?	-3.2%
NC(=O)/N=N/C(N)=O	·	-25.5%	-3.1%	·	·	-0.2%
OC[C@@H]1[C@@H](c2ccc(Cl)cc2)C(c2ccc(F)cc2)=NN1c1ccccc1	-23.4%[81.4 µM]	8.1%[88.7 µM]	-1.0%	14.0%[81.3 µM]	25.1µM*[quencher]	-5.4%
Cc1ccc(C)c(N(C)S(=O)(=O)c2ccc3[nH]cc(C(=O)NC4CCCC4)c(=O)c3c2)c1	4.8%	·	-8.1%	15.8µM*	?	0.7%
CCOC(=O)c1ccc(NC(=O)CCCn2c(=O)c3cccn3c3ccccc32)cc1	?	·	0.2%	-2.5%	-10.2%	-14.5%
Cc1ccc(CNC(=O)c2ccc3c(=O)n(CC4CCCO4)c(=S)[nH]c3c2)cc1 (stereo not drawn)	-8.9%	2.3%	-21.4%	0.1%	-9.9%	1.9%
Cc1ccc(C2Nc3ccccc3-n3c(-c4ccccc4)c4c(=O)n(C)c(=O)n(C)c4c32)o1 (stereo not drawn)	0.9%	·	-0.5%	?	-5.1%	-1.4%
CCOC(=O)C1CCCN(c2ccc(NC(=O)c3snc4c(=O)[nH]c(C)nc34)cc2)C1 (stereo not drawn)	?	14.9%	-2.8%	5.1%	?	-8.1%
O=C(Cc1ccccc1Cl)NC1(O)C(=O)c2ccccc2C1=O	2.82µM*	1.9%	-16.8%	?	-28.6%	-0.5%
Cc1ccc(-c2nn(-c3ccccc3)cc2/C=C2\SC(=S)N(CC(=O)O)C2=O)cc1	17.8µM*	9.3%	12.6%	-3.8%	-11.6%	-2.7%
CC1=NN(c2ccccc2)C(=O)/C1=C\C=C\c1ccccc1	28.2µM*	4.6%	-6.7%	?	?	1.1%
Cc1cccc2c1N(Cc1ccccc1OCCC(C)C)C(=O)C2=O	25.1µM*	·	-4.5%	-7.9%	-27.0%	-1.9%
COc1ccc(C(=O)/C=C/c2cn(CN3CCN(C)CC3)c3ccccc23)cc1	12.6µM*	-2.8%	0.9%	0.3%	17.8µM*[quencher]	-4.7%
Oc1ccccc1NCC(O)Cn1ccc2ccccc21 (stereo not drawn)	14.1µM*	·	2.1%	1.5%	20µM*[quencher]	-0.9%
NSc1nc(N)c2nc(-c3ccccc3)c(-c3ccccc3)nc2n1	15.8µM*	11.5%	-5.7%	?	-19.3%	-2.6%
CC(=O)NCCNc1nc(-c2cccc(NS(C)(=O)=O)c2)nc2ccccc12	·	7.1%	·	·	·	·
C=CCn1c(O)c(C2=c3ccccc3=NC2=O)s/c1=N/c1nccs1	?	26.9%	-6.8%	?	?	-5.8%
Cc1cc(C)c(O)c(N)c1	22.4µM*	-1.4%	-3.3%	-17.2%	-24.8%	-3.0%
SMILES	Tau fibril ThT	GoLoco inh red	TRb SRC2 PPI	Tau fibril FP	Tau fluor counter	TexasRed fluor
N#C/C(=N/Nc1ccc(S(=O)(=O)N2CCOCC2)cc1)C(N)=O	-1.9%	-0.7%	8.4%	-0.5%	-1.9%	-3.3%
Cc1sc2nc3c4ccccc4c(NCc4ccco4)nn3c(=O)c2c1C	25.1µM*	26.3%	-2.1%	35.5µM*	?	2.1%
COc1ccc2ccc3c(c2c1)N=C[C@]1(O3)N(C)c2ccccc2C1(C)C	20µM*	-23.6%	?	?	?	?
CC(C)C1C(=O)N(S(C)(=O)=O)[C@H]2CCN(C(=O)/C=C/CN3CCCCC3)[C@@H]12 (stereo partly drawn)	·	·	-4.1%	·	·	-8.9%
Cc1[nH]c2ccccc2c1N=Nc1ccccc1F	12.6µM*	0.6%	-0.9%	?	12.6µM*[quencher]	0.0%
CC1(C(=O)O)NCCc2cc(O)c(O)cc21 (stereo not drawn)	20µM*	-8.3%	4.1%	?	-15.6%	-3.7%
CC1CCC(C(C)C)C(P(=O)(c2ccccc2)c2ccccc2)C1 (stereo not drawn)	·	·	0.7%	·	·	-0.1%
COc1ccc(OC)c(NC(=O)c2c(NCc3ccc(OC)c(OC)c3)sc3c2CCC3)c1	?	·	3.6%	-2.4%	?	2.1%
CCn1c2ccccc2c2cc(NC(=O)COC(=O)c3ccccc3F)ccc21	-6.8%	-5.9%	-15.5%	0.8%	-26.0%	2.0%
Cc1cc(C)cc(Nc2cc(C(=O)NCCCN(C)C3CCCCC3)c3ccccc3n2)c1	?	·	-2.8%	3.6%	3.16µM*[quencher]	-0.7%
O=c1cc(-c2ccc(O)c(O)c2)oc2ccccc12	17.8µM*	0.1%	7.9%	?	?	-23.1%
CC1=NOC2(C1)N(C)c1ccccc1C2(C)C (stereo not drawn)	9.2%	-28.3%	-14.2%	-3.2%	7.1%	2.2%
Cc1cccc(NC(=S)N/N=C/c2c[nH]c3ccccc23)c1	15.8µM*	7.2%	-1.9%	?	8.91µM*[quencher]	-5.2%
CCc1cc[n+](C2=C([O-])c3ccccc3C(=O)/C2=N\S(=O)(=O)c2cccs2)cc1	12.6µM*	33.3%	3.4%	?	?	-8.0%
CCOC(=O)c1csc(NC(=O)CSc2nnnn2-c2ccc(OC)cc2)n1	-19.9%	6.7%	-17.1%	?	-16.5%	-0.4%

From PubChem
